According to paper PMC7862700, “An all-to-all approach to the identification of sequence-specific readers for epigenetic DNA modifications on cytosine”:

How the values were obtained:
Experiment in all cases: DAPPL (digital affinity profiling via proximity ligation, sequencing); 10 mM Tris-HCl pH 7.5, 50 mM NaCl, 1 mM DTT, 4% glycerol, room temperature, 30 min; GST-TFs on glutathione beads, 16-mer random dsDNA library, 0.1% formaldehyde crosslink after washing; high values mean tight binding
FEV = target: T1, FEV (Homo sapiens, UniProt Q99581 1-238); settings: protein: recombinant; tags: N-terminal GST; dsDNA, one strand shown
T1 sequence: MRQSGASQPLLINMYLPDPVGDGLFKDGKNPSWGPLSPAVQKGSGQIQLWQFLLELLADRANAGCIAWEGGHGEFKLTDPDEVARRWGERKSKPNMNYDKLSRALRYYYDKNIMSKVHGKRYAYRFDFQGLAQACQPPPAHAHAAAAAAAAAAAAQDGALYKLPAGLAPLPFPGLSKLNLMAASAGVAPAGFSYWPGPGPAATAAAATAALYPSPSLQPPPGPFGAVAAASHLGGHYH
Method in brief: (§1)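 Sequencing on an Illumina NextSeq500 followed washing, crosslinking with 0.1% formaldehyde, proximity ligation (BsaI/T4 ligase, 1 h, 37 °C) and PCR amplification of pools that had been incubated for 30 min at room temperature with 200 nmole of a random double-stranded 16-mer DNA library in Tris/NaCl/DTT/glycerol buffer. Each pool held DNA-barcoded human transcription factors, expressed in yeast as GST fusions and captured on glutathione beads, plus a tag-only sample. Binding signal is a hexamer's read frequency for a factor divided by its frequency in the tag-only sample.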

ETV5 = ETV5 (Homo sapiens, UniProt P41161 1-510); settings: protein: recombinant; tags: N-terminal GST; dsDNA, one strand shown
Sequence of ETV5 (P41161 whole entry): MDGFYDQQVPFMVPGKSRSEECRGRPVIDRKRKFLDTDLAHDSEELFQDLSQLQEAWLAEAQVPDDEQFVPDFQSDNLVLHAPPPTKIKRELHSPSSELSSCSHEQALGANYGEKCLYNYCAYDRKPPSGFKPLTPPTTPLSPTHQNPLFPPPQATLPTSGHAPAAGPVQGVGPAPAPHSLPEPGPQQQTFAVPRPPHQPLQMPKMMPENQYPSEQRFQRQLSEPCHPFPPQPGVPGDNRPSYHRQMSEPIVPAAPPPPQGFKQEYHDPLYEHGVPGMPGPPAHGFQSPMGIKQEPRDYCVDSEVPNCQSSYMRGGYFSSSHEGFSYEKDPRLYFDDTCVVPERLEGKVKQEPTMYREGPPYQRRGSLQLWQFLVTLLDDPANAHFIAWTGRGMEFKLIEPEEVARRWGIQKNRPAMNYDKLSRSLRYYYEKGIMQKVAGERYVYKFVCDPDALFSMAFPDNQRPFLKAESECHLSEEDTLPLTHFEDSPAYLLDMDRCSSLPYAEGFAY
Method in brief: as §1

HSF1 = HSF1 (Homo sapiens, UniProt Q00613 1-529); settings: protein: recombinant; tags: N-terminal GST; chain copies: 3; dsDNA, one strand shown
Sequence of HSF1 (Q00613 whole entry): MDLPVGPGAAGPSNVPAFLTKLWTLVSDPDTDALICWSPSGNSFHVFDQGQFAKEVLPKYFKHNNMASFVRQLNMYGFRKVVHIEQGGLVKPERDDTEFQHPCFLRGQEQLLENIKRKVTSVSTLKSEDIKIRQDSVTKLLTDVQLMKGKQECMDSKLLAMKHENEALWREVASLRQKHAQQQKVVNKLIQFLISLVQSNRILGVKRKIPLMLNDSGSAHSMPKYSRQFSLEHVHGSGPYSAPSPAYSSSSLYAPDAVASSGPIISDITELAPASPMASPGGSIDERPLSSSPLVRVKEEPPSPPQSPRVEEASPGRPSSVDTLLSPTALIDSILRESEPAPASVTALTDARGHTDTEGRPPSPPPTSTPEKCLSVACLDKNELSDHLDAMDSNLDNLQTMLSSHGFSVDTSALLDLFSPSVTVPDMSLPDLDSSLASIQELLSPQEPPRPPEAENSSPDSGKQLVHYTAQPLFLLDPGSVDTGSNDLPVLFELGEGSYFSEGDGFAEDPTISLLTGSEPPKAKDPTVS
Method in brief: as §1

SPIC = target: T2, SPIC (Homo sapiens, UniProt Q8N5J4 1-248); settings: protein: recombinant; tags: N-terminal GST; dsDNA, one strand shown
T2 sequence: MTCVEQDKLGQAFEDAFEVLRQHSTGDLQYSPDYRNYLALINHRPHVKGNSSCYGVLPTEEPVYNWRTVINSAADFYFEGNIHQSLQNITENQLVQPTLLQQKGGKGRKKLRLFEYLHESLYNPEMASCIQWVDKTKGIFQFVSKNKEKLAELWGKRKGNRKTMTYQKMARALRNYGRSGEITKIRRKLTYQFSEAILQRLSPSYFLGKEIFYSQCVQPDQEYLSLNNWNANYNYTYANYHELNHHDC
Method in brief: as §1

ELF4 = ELF4 (Homo sapiens, UniProt Q99607 1-663); settings: protein: recombinant; tags: N-terminal GST; dsDNA, one strand shown
Sequence of ELF4 (Q99607 whole entry): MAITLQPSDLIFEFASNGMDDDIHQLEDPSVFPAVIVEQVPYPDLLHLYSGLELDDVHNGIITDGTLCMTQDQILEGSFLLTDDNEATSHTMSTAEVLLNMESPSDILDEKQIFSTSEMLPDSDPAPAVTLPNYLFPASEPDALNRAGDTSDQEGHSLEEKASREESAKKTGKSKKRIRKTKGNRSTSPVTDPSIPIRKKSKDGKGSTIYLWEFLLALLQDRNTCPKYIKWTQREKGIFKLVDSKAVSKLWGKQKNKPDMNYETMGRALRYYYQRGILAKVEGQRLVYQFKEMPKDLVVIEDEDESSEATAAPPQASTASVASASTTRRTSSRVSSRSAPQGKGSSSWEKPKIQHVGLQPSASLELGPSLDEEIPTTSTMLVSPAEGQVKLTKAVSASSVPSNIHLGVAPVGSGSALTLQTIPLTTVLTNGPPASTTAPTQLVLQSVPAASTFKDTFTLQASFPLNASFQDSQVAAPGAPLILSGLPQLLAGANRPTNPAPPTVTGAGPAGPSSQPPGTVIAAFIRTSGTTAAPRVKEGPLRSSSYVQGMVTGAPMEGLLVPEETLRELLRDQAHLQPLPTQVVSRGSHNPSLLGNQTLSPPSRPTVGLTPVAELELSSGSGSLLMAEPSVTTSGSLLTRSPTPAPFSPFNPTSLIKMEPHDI
Method in brief: as §1

ELK4 = target: T3, ELK4 (Homo sapiens, UniProt P28324-2 1-405); settings: protein: recombinant; tags: N-terminal GST; dsDNA, one strand shown
T3 sequence: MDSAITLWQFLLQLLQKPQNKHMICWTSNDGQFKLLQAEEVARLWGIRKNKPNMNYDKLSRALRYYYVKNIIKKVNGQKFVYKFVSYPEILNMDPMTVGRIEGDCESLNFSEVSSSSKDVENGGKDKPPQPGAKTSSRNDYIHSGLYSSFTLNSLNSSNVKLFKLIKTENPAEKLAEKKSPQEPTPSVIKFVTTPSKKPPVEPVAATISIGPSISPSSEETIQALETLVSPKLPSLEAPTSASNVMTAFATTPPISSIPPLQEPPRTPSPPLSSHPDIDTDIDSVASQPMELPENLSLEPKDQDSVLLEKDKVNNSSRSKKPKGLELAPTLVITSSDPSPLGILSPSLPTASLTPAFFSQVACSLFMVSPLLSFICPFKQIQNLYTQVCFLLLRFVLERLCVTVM
Method in brief: as §1

ETV2 = target: T4, ETV2 (Homo sapiens, UniProt O00321 1-342); settings: protein: recombinant; tags: N-terminal GST; dsDNA, one strand shown
T4 sequence: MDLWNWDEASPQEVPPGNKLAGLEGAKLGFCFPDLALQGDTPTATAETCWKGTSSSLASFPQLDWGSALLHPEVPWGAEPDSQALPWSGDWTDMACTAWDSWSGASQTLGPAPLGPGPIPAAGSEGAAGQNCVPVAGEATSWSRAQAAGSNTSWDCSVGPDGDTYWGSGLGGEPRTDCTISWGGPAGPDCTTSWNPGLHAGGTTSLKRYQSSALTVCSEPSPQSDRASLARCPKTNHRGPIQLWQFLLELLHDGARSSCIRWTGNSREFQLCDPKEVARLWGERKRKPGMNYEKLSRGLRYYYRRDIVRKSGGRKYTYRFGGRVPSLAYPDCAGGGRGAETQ
Method in brief: as §1

ELF3 = target: T5, ELF3 (Homo sapiens, UniProt P78545 1-371); settings: protein: recombinant; tags: N-terminal GST; dsDNA, one strand shown
T5 sequence: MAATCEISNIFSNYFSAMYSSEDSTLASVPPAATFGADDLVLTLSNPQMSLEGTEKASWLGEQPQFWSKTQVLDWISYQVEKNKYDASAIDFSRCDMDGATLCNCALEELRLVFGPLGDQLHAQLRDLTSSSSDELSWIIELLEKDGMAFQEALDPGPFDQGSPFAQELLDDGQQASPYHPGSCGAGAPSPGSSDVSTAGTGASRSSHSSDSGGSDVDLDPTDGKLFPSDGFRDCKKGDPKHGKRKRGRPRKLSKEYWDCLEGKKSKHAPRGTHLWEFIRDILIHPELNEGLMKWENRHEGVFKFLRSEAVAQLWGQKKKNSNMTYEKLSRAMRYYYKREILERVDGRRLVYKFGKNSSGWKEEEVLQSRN
Method in brief: as §1

CRX = CRX (Homo sapiens, UniProt O43186 1-299); settings: protein: recombinant; tags: N-terminal GST; dsDNA, one strand shown
Sequence of CRX (O43186 whole entry): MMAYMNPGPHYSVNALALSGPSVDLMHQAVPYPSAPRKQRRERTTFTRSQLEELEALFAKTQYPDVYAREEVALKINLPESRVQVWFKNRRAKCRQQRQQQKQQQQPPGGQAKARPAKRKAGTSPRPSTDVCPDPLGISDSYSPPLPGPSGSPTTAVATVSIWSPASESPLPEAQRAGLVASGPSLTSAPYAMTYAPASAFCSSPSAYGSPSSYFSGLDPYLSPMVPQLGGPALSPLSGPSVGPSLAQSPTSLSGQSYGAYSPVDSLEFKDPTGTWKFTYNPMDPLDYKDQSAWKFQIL
Method in brief: as §1

ETV1 = ETV1 (Homo sapiens, UniProt P50549 1-477); settings: protein: recombinant; tags: N-terminal GST; dsDNA, one strand shown
Sequence of ETV1 (P50549 whole entry): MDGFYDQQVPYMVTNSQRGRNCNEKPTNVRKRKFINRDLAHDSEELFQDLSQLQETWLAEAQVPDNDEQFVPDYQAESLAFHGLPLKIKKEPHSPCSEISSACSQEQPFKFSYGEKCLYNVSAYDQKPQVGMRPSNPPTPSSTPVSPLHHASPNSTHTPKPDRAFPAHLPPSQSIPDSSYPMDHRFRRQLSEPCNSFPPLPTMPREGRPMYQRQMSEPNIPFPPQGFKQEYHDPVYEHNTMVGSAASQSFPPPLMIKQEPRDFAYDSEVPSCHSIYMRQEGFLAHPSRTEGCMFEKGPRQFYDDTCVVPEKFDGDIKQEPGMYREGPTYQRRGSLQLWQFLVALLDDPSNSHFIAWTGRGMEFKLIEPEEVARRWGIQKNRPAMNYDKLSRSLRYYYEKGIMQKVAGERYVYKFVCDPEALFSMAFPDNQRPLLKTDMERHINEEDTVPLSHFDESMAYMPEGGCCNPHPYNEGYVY
Method in brief: as §1

ERF = target: T6, ERF (Homo sapiens, UniProt P50548 1-548); settings: protein: recombinant; tags: N-terminal GST; dsDNA, one strand shown
T6 sequence: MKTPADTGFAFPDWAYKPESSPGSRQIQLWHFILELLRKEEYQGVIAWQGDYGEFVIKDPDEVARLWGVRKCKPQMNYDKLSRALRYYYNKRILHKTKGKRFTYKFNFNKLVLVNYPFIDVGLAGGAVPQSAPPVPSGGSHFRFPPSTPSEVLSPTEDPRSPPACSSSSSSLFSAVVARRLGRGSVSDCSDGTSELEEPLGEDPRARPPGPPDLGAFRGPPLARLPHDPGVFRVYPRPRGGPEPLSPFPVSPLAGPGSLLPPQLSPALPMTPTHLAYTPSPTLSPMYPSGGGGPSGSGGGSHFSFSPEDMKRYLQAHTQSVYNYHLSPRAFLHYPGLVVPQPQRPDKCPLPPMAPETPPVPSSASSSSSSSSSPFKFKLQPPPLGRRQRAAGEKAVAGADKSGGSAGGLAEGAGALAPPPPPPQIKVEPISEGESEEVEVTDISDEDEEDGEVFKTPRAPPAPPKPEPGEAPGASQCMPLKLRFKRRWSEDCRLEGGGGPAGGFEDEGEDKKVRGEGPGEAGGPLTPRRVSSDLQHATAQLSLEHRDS
Method in brief: as §1

ETV3L = target: T7, ETV3L (Homo sapiens, UniProt Q6ZN32 1-361); settings: protein: recombinant; tags: N-terminal GST; dsDNA, one strand shown
T7 sequence: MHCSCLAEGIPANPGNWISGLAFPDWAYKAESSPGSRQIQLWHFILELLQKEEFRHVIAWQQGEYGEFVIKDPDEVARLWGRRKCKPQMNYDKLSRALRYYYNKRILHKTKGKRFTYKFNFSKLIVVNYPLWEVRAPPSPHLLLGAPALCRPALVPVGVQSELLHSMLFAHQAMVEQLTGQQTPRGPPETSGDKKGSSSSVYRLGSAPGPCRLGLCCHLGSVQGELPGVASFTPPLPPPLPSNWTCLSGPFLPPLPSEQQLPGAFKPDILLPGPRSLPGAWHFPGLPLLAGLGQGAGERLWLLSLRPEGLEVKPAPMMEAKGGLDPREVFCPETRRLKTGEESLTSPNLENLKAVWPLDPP
Method in brief: as §1

ETS2 = target: T8, ETS2 (Homo sapiens, UniProt P15036 1-469); settings: protein: recombinant; tags: N-terminal GST; dsDNA, one strand shown
T8 sequence: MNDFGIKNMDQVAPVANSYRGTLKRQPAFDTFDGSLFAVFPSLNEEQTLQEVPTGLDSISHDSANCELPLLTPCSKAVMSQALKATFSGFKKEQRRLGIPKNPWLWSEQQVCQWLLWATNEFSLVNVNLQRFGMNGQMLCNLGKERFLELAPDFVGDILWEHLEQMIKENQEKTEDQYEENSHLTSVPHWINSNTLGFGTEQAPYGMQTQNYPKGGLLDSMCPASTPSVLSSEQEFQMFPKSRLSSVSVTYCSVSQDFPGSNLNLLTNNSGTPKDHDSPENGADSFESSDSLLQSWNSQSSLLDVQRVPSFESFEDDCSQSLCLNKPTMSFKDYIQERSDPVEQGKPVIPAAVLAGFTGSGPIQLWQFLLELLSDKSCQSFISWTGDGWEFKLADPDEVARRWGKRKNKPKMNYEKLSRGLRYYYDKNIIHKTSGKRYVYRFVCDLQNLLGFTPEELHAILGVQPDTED
Method in brief: as §1

SPDEF = target: T9, SPDEF (Homo sapiens, UniProt O95238 1-335); settings: protein: recombinant; tags: N-terminal GST; dsDNA, one strand shown
T9 sequence: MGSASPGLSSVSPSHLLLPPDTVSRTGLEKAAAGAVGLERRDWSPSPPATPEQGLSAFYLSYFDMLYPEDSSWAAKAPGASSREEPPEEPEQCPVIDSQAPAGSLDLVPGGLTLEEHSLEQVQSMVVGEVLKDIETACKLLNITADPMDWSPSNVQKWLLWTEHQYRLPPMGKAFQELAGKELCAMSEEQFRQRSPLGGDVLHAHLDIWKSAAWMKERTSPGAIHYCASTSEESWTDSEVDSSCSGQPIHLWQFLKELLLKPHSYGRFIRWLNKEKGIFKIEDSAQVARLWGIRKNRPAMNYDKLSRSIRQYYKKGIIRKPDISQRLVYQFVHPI
Method in brief: as §1

ETV7 = target: T10, ETV7 (Homo sapiens, UniProt Q9Y603 1-341); settings: protein: recombinant; tags: N-terminal GST; dsDNA, one strand shown
T10 sequence: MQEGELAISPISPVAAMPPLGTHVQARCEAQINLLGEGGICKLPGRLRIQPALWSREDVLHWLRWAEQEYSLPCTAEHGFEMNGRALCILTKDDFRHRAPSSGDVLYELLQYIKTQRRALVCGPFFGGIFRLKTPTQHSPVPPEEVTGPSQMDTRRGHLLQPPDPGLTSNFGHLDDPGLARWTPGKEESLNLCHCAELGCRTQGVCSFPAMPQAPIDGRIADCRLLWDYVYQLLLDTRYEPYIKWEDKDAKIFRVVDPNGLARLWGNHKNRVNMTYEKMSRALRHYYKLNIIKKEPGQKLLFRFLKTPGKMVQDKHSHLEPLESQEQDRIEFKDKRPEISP
Method in brief: as §1

ELF5 = target: T11, ELF5 (Homo sapiens, UniProt Q9UKW6-2 1-255); settings: protein: recombinant; tags: N-terminal GST; dsDNA, one strand shown
T11 sequence: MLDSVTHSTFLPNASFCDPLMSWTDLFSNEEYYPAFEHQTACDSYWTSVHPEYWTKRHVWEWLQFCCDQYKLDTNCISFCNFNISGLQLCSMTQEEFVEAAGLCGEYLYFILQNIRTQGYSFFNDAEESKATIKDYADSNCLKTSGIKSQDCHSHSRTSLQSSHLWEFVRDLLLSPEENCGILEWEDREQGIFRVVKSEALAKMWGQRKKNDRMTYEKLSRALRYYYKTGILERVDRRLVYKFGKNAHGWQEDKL
Method in brief: as §1

ETV3 = target: T12, ETV3 (Homo sapiens, UniProt P41162-2 1-143); settings: protein: recombinant; tags: N-terminal GST; dsDNA, one strand shown
T12 sequence: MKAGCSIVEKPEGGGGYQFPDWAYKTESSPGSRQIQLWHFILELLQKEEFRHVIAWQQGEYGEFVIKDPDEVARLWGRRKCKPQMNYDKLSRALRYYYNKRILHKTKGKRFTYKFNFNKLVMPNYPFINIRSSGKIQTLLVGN
Method in brief: as §1

ETV6 = ETV6 (Homo sapiens, UniProt P41212 1-452); settings: protein: recombinant; tags: N-terminal GST; dsDNA, one strand shown
Sequence of ETV6 (P41212 whole entry): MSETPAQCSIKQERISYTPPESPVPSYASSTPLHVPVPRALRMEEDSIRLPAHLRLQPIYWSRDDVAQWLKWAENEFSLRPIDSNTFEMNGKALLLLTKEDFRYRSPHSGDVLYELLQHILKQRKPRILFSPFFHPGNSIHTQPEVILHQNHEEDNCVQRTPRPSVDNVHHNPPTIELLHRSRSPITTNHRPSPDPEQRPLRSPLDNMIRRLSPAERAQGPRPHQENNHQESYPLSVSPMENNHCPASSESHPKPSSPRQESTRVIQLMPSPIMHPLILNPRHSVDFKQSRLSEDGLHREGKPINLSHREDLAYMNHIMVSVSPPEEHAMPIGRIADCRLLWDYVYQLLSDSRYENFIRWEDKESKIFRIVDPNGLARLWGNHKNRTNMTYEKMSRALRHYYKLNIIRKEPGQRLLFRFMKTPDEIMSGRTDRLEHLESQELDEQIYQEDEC
Method in brief: as §1

Sequence: TAGATT
- binding signal (FEV): 1.14 fold enrichment (6-mer frequency, TF over GST control)
- binding signal (ETV5): 1.12 fold enrichment (6-mer frequency, TF over GST control)
- binding signal (HSF1): 2.19 fold enrichment (6-mer frequency, TF over GST control)
- binding signal (SPIC): 1.28 fold enrichment (6-mer frequency, TF over GST control)
- binding signal (ELF4): 1.19 fold enrichment (6-mer frequency, TF over GST control)
- binding signal (ELK4): 1.29 fold enrichment (6-mer frequency, TF over GST control)
- binding signal (ETV2): 1.13 fold enrichment (6-mer frequency, TF over GST control)
- binding signal (ELF3): 1.07 fold enrichment (6-mer frequency, TF over GST control)
- binding signal (CRX): 2.29 fold enrichment (6-mer frequency, TF over GST control)
- binding signal (ETV1): 1.22 fold enrichment (6-mer frequency, TF over GST control)
- binding signal (ERF): 1.37 fold enrichment (6-mer frequency, TF over GST control)
- binding signal (ETV3L): 1.31 fold enrichment (6-mer frequency, TF over GST control)
- binding signal (ETS2): 1.13 fold enrichment (6-mer frequency, TF over GST control)
- binding signal (SPDEF): 1.15 fold enrichment (6-mer frequency, TF over GST control)
- binding signal (ETV7): 1.22 fold enrichment (6-mer frequency, TF over GST control)
- binding signal (ELF5): 1.11 fold enrichment (6-mer frequency, TF over GST control)
- binding signal (ETV3): 1 fold enrichment (6-mer frequency, TF over GST control)
- binding signal (ETV6): 1.17 fold enrichment (6-mer frequency, TF over GST control)
